Source: PubChem (NMMLSC)
The list is not random: actives were taken first. Their share in the collection is about 0.92%.
MEP2-GFP yeast – modulators of TOR pathway MEP2-GFP in S. cerevisiae; GFP response vs DMSO, % at 10 µM; 330,000 tested, 0.51% active; S. cerevisiae MEP2-GFP strain, flow cytometry GFP, 3 h; 100% = DMSO control level; AID 2016;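 active = GFP response versus DMSO above a set limit, roughly screen mean plus 3 SD, cut at about 180% in these data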;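 also: median GFP fluorescence of the barcode-gated MEP2-GFP cells per well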
RPL19A-GFP yeast – modulators of TOR pathway RPL19A-GFP in S. cerevisiae; 330,000 tested, 0.3% active; percent response vs DMSO, % at 10 µM; AID 2025; S. cerevisiae RPL19A-GFP strain, flow cytometry, 3 h; hits give low values;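 active = percent response vs DMSO below 50%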;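 also: median channel GFP fluorescence of the barcoded RPL19A-GFP strain; lower means less RPL19A-GFP as with rapamycin TOR inhibition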
AGP1 TOR yeast – yeast TOR pathway AGP1-GFP modulation; GFP response vs DMSO, % at 10 µM; S. cerevisiae AGP1-GFP multiplex flow cytometry, 3 h; GFP as percent of DMSO wells; 320,000 tested, 0.02% active;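 active = GFP response relative to DMSO above a set limit, near screen average plus 3 SD, cut at about 150% in these data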;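 also: median GFP channel fluorescence of the gated AGP1 strain per well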
LAP4-GFP MLPCN – yeast TOR pathway LAP4-GFP modulation | S. cerevisiae LAP4-GFP multiplex, flow cytometry GFP, 3 h; median GFP as percent of DMSO wells | GFP response vs DMSO, % at 10 µM | 320,000 tested, 0.34% active;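 active = GFP response vs DMSO above a set limit, about the screen mean plus 3 SD, cut at about 150% in these data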
CIT2 TOR yeast – alters CIT2-GFP fluorescence in TOR pathway yeast screen. S. cerevisiae CIT2-GFP strain, flow cytometry, 3 h; 100 means same as DMSO wells. GFP response vs DMSO, % at 10 µM. 320,000 tested, 0.065% active. AID 2029;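 active = GFP response relative to DMSO above a set limit, near the screen mean plus 3 SD, cut at about 150% in these data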;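 also: ratio of well median GFP fluorescence to mean of DMSO wells on the plate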
LAP4 cherry2 – yeast LAP4-GFP modulation, second cherry pick | GFP response vs DMSO, % at 10 µM | 590 tested, 20% active | shares compounds with LAP4-GFP MLPCN | S. cerevisiae LAP4-GFP strain, flow cytometry GFP, 3 h;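 active = GFP signal as percent of the solvent control above about 150%, meaning raised reporter expression, limit read from the data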
MEP2 cherry2 – yeast MEP2-GFP modulation, second cherry pick; shares compounds with LAP4-GFP MLPCN; S. cerevisiae MEP2-GFP strain, flow cytometry GFP, 3 h; GFP response vs DMSO, % at 10 µM; 590 tested, 10% active;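 active = GFP signal above 150% of the solvent control wells, that is a rise of more than half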;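 also: median channel GFP fluorescence of all gated yeast cells per well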
RPL19A GFP CP2 – reconfirmed modulator of RPL19A-GFP TOR reporter in yeast; shares compounds with LAP4-GFP MLPCN; S. cerevisiae RPL19A-GFP strain, flow cytometry GFP, 3 h; hits give low values; 100% means same as DMSO wells; GFP response vs DMSO, % at 10 µM; 590 tested, 3% active; AID 2623;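 active = under 65% GFP response relative to DMSO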;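 also: median GFP channel fluorescence per well over the all cells gate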
CIT2 GFP CP2 – reconfirmed modulator of CIT2-GFP TOR reporter in yeast. shares compounds with LAP4-GFP MLPCN. S. cerevisiae CIT2-GFP strain, flow cytometry GFP, 3 h; DMSO control wells read 100%. GFP response vs DMSO, % at 10 µM. 590 tested, 8% active. AID 2624;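 active = GFP response vs DMSO above about 150%, limit read from the data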;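 also: median green fluorescence per well over all gated yeast cells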
AGP1 GFP CP2 – second confirmation of modulators of TOR reporter AGP1-GFP in yeast. shares compounds with LAP4-GFP MLPCN. percent response vs DMSO, % at 10 µM. 590 tested, under 10 active. S. cerevisiae AGP1-GFP strain, flow cytometry GFP, 3 h;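 active = over 150 percent of DMSO response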;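 also: median GFP channel fluorescence over all cells without mother daughter split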
s288c autofluor – yeast s288c autofluorescence artifact, counter-screen; 610 tested, under 10 active; S. cerevisiae s288c, 520 nm autofluorescence, flow cytometry, 3 h; hits give high values; zero means same as solvent-only cells; AID 2757; fluorescence change (kMESF span) at 33 µM; shares compounds with LAP4-GFP MLPCN;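 active = fluorescence span over the dose series, or activity score, above about 33, limit read from the data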
Large screens that a line does not name were inactive (follow-up assays come after a bar, where shown).

CN(C)C(=S)SSC(=S)N(C)C	LAP4-GFP MLPCN 201 | LAP4 cherry2 inactive | MEP2 cherry2 inactive | RPL19A GFP CP2 inactive | CIT2 GFP CP2 inactive | AGP1 GFP CP2 inactive
Cc1cc(N2CCNCC2)nc2ccccc12	none
c1ccc2c(NC3=NCCS3)cccc2c1	none
Cc1ccsc1/C=C1\C(=O)NC(=S)N(C)C1=O	none | LAP4 cherry2 inactive | MEP2 cherry2 inactive | RPL19A GFP CP2 inactive | CIT2 GFP CP2 inactive | AGP1 GFP CP2 inactive | s288c autofluor inactive
C=C1C(=O)O[C@@H]2C[C@@H](C)[C@H]3C=CC(=O)[C@]3(O)C[C@@H]12	MEP2-GFP yeast 207 | LAP4 cherry2 inactive | MEP2 cherry2 inactive | RPL19A GFP CP2 inactive | CIT2 GFP CP2 inactive | AGP1 GFP CP2 inactive
CCCCCCCCc1ccc(O)cc1	none
C[C@]12CCC3C(CC[C@H]4C[C@H](O)CC[C@]34C)C1C[C@H](O)[C@@H]2O (some centres undefined)	none
CC1(C)CC[C@]2(C)CC[C@]3(C)C4C[C@@H]5OO[C@@]6(O5)C(CCCC6(C)C)[C@]4(C)CC[C@@]3(C)C2C1 (some centres undefined)	none
CCOc1ccc(N2C(=O)/C(=C/c3ccco3)C(=O)NC2=S)cc1	none
CCCCCCCCn1sccc1=O	LAP4-GFP MLPCN 207.4 | LAP4 cherry2 180.4 | MEP2 cherry2 185.2 | RPL19A GFP CP2 inactive | CIT2 GFP CP2 173.8 | AGP1 GFP CP2 inactive | s288c autofluor inactive
O=C1NC(=O)C(=Cc2ccc(SC3CCCCC3)o2)C(=O)N1	none | LAP4 cherry2 inactive | MEP2 cherry2 inactive | RPL19A GFP CP2 inactive | CIT2 GFP CP2 inactive | AGP1 GFP CP2 inactive
O=C1NC(=O)N(Cc2ccc(F)cc2)C(=O)/C1=C/c1cccs1	LAP4-GFP MLPCN 169.6 | LAP4 cherry2 196.2 | MEP2 cherry2 inactive | RPL19A GFP CP2 inactive | CIT2 GFP CP2 inactive | AGP1 GFP CP2 inactive | s288c autofluor inactive
